The values that follow come from PubChem BioAssay AID686978 (National Center for Advancing Translational Sciences (NCATS), 2013).

Screen size: about 420,000 compounds; about 64,000 (15%) were called active. Not shown: some 27% with an inconclusive outcome. These entries were drawn from the full list. A number with no mark means an inactive call. The call rests on the fitted dose curve; in most records, active means well fitted inhibition curve with a large enough effect; inconclusive means small, poorly fitted or top-dose-only effect; inactive means flat fitted curve, though single readings scatter.
On the % scale 0 is the no-effect control and ±100 the full control effect; potency means the concentration at half of the fitted maximal effect.

The experiment can be described thus: qHTS for Inhibitors of human tyrosyl-DNA phosphodiesterase 1 (TDP1): qHTS in cells in absence of CPT. Further: nearly all actives have a fitted effect of over 55% in size. The conditions noted are these: DT40 Tdp1-/- hTDP1 cells, no CPT, ATP luminescence, 48 h; activity change, negative = growth inhibition: at 46.2 µM (top of the series). An outline of the steps: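 Stably hTDP1-transfected Tdp1-null chicken DT40 cells were treated with library compounds minus camptothecin and grown for at least 48 hr at 37 °C, after which cellular ATP was quantified by luminescence.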
In general terms: Quantitative high-throughput screening tests each substance at several concentrations.
For the compound `Cc1ccc(-c2nc3ccccn3c2Nc2c(C)cccc2C)o1`, the Potency was 18.4 µM (active).
For `CCCC(=O)N(CCc1ccccc1)Cc1nc2ccccc2c(=O)[nH]1`, the “activity change, negative = growth inhibition” value is -19%.
The same measure, in the same setting: under `O=C(CC[C@H]1O[C@@H](n2ccc(=O)[nH]c2=O)[C@H](O)[C@@H]1O)N[C@H](Cc1ccccc1)C(=O)NCCCN1CCCC1=O` stands 7.45%; under `COc1ccc(/C=N/N(C)C2=NS(=O)(=O)c3ccccc32)cc1OC`, -4.78%.
For `COc1cc(NC(=O)c2cncc(-c3ccc(C#N)cc3)c2)cc(C(=O)Nc2cccc(C(F)(F)F)c2)c1`, the Potency was 10.3 µM (active).
Turning to `CC1=C(C(=O)OC2CCCCC2)C(c2ccccc2F)NC(=O)N1` (centres undefined), the “activity change, negative = growth inhibition” value is -19.8%.
The same measure, in the same setting: under `N#CC1=C(N)OC2=C(C(=O)CCC2)C1C1CC=CCC1` (centres undefined) stands -29%.
As to `Cc1cccc(-n2ccnc2SCC(=O)Nc2cccc3ccccc23)c1C`, the Potency is 16.4 µM (active).
As for `COc1cccc(Cn2c(=O)c(-c3cc(F)cc(F)c3)nc3cnc(OC)nc32)c1`, the Potency was 0.116 µM (active).
As for `CCC(=O)N(C)C(c1ccccc1Cl)c1nnnn1-c1c(C)cccc1C` (centres undefined), the Potency was 18.4 µM (active).
Regarding `COc1ccc(-c2nonc2NC(=O)c2oc3ccc(F)cc3c2C)cc1OC`, the “activity change, negative = growth inhibition” value is -19.1%.
Regarding `Cc1ccc(C)c(NC(=O)C2CCCN2C(=O)OC(C)(C)C)c1` (centres undefined), the “activity change, negative = growth inhibition” value is -7.65%.
For `Cc1cc(C(=O)COc2ccccc2Cl)c(C)n1C1CC1`, the Potency was 6.51 µM (active).
Turning to `Cc1ccc(NC(=O)NC(=O)N(C2CCCCC2)S(=O)(=O)c2ccccc2)cc1`, the “activity change, negative = growth inhibition” value is -29.9%.
Regarding `Cc1nc(N)c(Br)c(C)c1Br`, the “activity change, negative = growth inhibition” value is -49.5%.
Turning to `Cc1ccc(S(=O)(=O)n2nc(C)c(S(=O)(=O)N3CCCCCC3)c2C)cc1`, the “activity change, negative = growth inhibition” value is -4.52%.
In the case of `COC(=O)c1nc(NC(=O)c2ccccc2)n[nH]1`, the “activity change, negative = growth inhibition” value is -12.7%.
Still for that read-out and setting: under `O=C(OCCOc1ccccc1F)c1cc(S(=O)(=O)N2CCOCC2)ccc1F` stands -13.6%.
Take `O=C(C1CCC1)N1CCN(c2ccccc2)CC1`: the “activity change, negative = growth inhibition” value is -3.02%.
As to `COc1ccccc1C(=O)NC(CCSC)C(=O)N1CCN(C/C=C/c2ccccc2)CC1` (centres undefined), the Potency is 20.6 µM (active).
With `CN(C)N1C(N)=C(C#N)C(c2ccc(Br)cc2)C2=C1CCCC2=O` (centres undefined), the “activity change, negative = growth inhibition” value was 7.64%.
The same measure, in the same setting: under `CC1Cn2c(nnc2-c2cccs2)S1` (centres undefined) stands -6.14%.
Same read-out and setting: under `Cc1csc(=O)n1CCC(=O)OCC(=O)NNC(=O)c1ccc(Br)cc1` stands -14.1%.
In the case of `CC(NCCc1ccc(S(N)(=O)=O)cc1)C(=O)NCc1ccccc1` (centres undefined), the “activity change, negative = growth inhibition” value is 13.9%.
With `O=C(Nc1ccncc1)c1cc(-c2ccccn2)nc2ccc(Br)cc12`, the “activity change, negative = growth inhibition” value is 3.21%.
As for `CCOC(=O)N1CCC(N2Cc3cccc(C(=O)Nc4c(C)cccc4CC)c3C2=O)CC1`, the Potency was 23.1 µM (active).
For the compound `S=c1[nH]nc(-c2ccncc2)n1/N=C/c1ccccc1Cl`, the “activity change, negative = growth inhibition” value is -7.12%.
On to `CSc1sc(C(=O)NC(=O)NCc2cccnc2)c(C)c1-c1ccon1`, for which the “activity change, negative = growth inhibition” value is -28.8%.
`CCc1cccc(NC(=O)c2cnc(N3CCOCC3)c3ccccc23)c1`: the Potency was 11.6 µM (active).
In the case of `CN(CCc1ccccc1)C(=O)c1cccc(NC(=O)Cc2cccc(NC(=O)C3CCCN(C(=O)CCc4ccccc4)C3)c2)c1` (centres undefined), the Potency was 13 µM (active).
As for `Cc1ccc(NS(=O)(=O)c2c(C)[nH]c(=O)[nH]c2=O)cc1C`, the “activity change, negative = growth inhibition” value was -4.65%.
Still for that read-out and setting: under `CC(=O)O[C@]1(C(C)=O)CC[C@H]2[C@@H]3CCC4=CC(=O)CC[C@]4(C)[C@@]3(F)[C@@H](O)C[C@@]21C` stands -9%; under `CC1CN(C(=S)Nc2cccc(F)c2)CC(C)O1` (centres undefined), -12.5%; under `Cc1ccccc1C(=O)Nc1ccccc1Sc1ccccc1`, -4.96%.
Same read-out and setting: under `CCC(CC)c1nnc(NC(=O)C2=COCCO2)s1` stands 2.02%.
As to `Cc1nc(N=C(N)N)nc2c(C)cccc12`, the Potency is 20.6 µM (active).
For the compound `COc1ccc(C(=O)NCCNc2ccc([N+](=O)[O-])cn2)cc1`, the “activity change, negative = growth inhibition” value is 9.53%.
Still for that read-out and setting: under `Nn1c(SCC(=O)NC(=O)NC2CCCC2)nnc1-c1ccccc1F` stands -9.8%; under `Cc1ccccc1CS(=O)(=O)CC1(O)CCN(C(=O)c2cccc(C(F)(F)F)c2)CC1`, -6.73%; under `CSc1ccc(Cl)c(C(=O)OCC(=O)N2CC(C)OC(C)C2)c1` (centres undefined), 7.32%.
With `O=C(c1cccs1)N(Cc1cc2ccccc2[nH]c1=O)CC1CCCO1` (centres undefined), the “activity change, negative = growth inhibition” value is 2.95%.
In the case of `CCc1ccc(NC(=O)Cn2nnc(C(=O)NCc3ccc4c(c3)OCO4)c2N)cc1`, the “activity change, negative = growth inhibition” value was -16.8%.
The same measure, in the same setting: under `CN(CCc1cn[nH]c1)C(=O)CC1C(=O)NCCN1Cc1cccc(Oc2ccccc2)c1` (centres undefined) stands -12.5%; under `Cc1cc(OC(=O)c2ccccc2)c([N+](=O)[O-])c(=O)[nH]1`, 17.1%.
For `O=C(Nc1ccc(F)cc1)Nc1nnc([C@H]2C[C@H](O)[C@@H](CO)O2)s1`, the “activity change, negative = growth inhibition” value was -21.8%.
The same measure, in the same setting: under `COC(=O)C1=C(C(=O)OC)[C@@H]2N(Cc3ccccc3)c3ccccc3[C@@]23C[C@@H](C(=O)OC)N(S(=O)(=O)c2ccc(C(F)(F)F)cc2)C3=N1` stands -22.1%.
On the same count and under the same terms, under `O=C1C(c2ccccn2)=[N+]([O-])c2ccccc21` stands -7.8%.
Turning to `Fc1ccccc1Cc1ccc(Cl)nn1`, the “activity change, negative = growth inhibition” value was 5.81%.
Consider `Cc1ccc2c(c1)c1ncnc(N3CCc4ccccc4C3)c1n2C`, for which the Potency is 20.6 µM (active).
In the case of `O=C(O)c1ccc(S(=O)(=O)c2ccccc2)s1`, the “activity change, negative = growth inhibition” value is -10.8%.
Still for that read-out and setting: under `COCCn1c(=O)c(-c2ccccc2)nc2cnc(N3CCOCC3)nc21` stands -7.21%; under `Cc1cc(C)cc(NC(=O)C2CCCN(S(=O)(=O)c3ccc4[nH]c(=O)ccc4c3)C2)c1` (centres undefined), -5.14%.
Take `COc1ccc(C(=O)Nc2c(N)nc(SCC(=O)N3CCC(C)CC3)[nH]c2=O)cc1OC`: the “activity change, negative = growth inhibition” value was 2.88%.
In the case of `O=C(CN1CCOCC1)Nc1c(Cl)cc(Cl)cc1Cl`, the “activity change, negative = growth inhibition” value is 10.4%.
